This is a sample that favours compounds with a hit; in the whole collection about 11% have one here.
HPGD inh: HPGD (human) dehydrogenase inhibition; 150,000 tested, 4.3% active; purified HPGD, NADH fluorescence kinetic, PGE2 substrate; P15428; Potency, µM, for inactives: top-dose activity change, negative = inhibition, actives largely listed as inhibitors; active means well fitted inhibition curve with a large enough effect, not every such curve was filed as active; inconclusive means small, poorly fitted or top-dose-only effect, or another doubt; inactive means no such curve, though single readings can be large or run the other way; further: potency means the concentration at half of the fitted maximal effect; on the % scale 0 is the no-effect control and ±100 the full control effect
Target sequence (P15428 whole entry, looked up): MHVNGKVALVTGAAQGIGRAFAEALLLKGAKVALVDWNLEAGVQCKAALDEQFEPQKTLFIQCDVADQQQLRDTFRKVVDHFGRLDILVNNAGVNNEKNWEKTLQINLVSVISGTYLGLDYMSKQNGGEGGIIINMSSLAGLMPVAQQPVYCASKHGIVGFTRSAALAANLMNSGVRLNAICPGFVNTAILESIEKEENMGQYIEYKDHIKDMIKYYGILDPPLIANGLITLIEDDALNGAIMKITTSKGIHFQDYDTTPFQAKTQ
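20 nM HPGD preincubated 15 min at room temperature with compound in 50 mM Tris-HCl pH 8, 0.01% Tween 20. Started with 1 mM NAD+ and 30 uM prostaglandin E2; NADH fluorescence (360/450 nm) read 5 times over 30-s intervals, last minus first.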
HTT ATP protect: Huntington cell model cytoprotection by ATP luminescence | 230,000 tested, 0.14% active | PC12 HTT-Q103 induced, cytoprotection, ATP luminescence, 40 h | Potency, µM (highest dose often 56.4 µM), inactives show cytoprotection (ATP increase), usual class: activators; further: potency means the concentration at half of the fitted maximal effect; % of control where 0% means no effect; nearly all actives have a fitted effect of over 45% in size
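Compounds added alongside 100 nM tebufenozide, which induces toxic Q103 huntingtin exon 1-GFP in stable PC12 cells; surviving cells quantified by luminescent ATP measurement. Medium: phenol red-free DMEM, 5% equine and 5% calf serum.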
CBFb-RUNX1 inh: CBF-beta/RUNX1 interaction disruption | Q01196+Q13951 | AlphaScreen CBFb-His/RUNX1-biotin binding, biochemical | Potency, µM (doses to about 59.8 µM), inactives show at the highest dose activity, negative = inhibition, usual class: inhibitors | 230,000 tested, under 10 active; further: % of control where 0% means no effect
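AlphaScreen proximity signal reports loss of binding between His-tagged CBF-beta and biotin-labelled RUNX1, each at 30 nM. Proteins are pre-associated for 20 minutes, compounds added for 15 minutes, then beads for 90 minutes, all at ambient temperature.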
ALDH1A1 inh: inhibitors of human aldehyde dehydrogenase 1A1. 220,000 tested, 7.3% active. Potency, µM (series often up to 75.3 µM), for the others: at the highest dose activity, negative = inhibition, actives largely listed as inhibitors. Purified ALDH1A1, NADH fluorescence, propionaldehyde substrate. P00352. AID 1030; active means well fitted inhibition curve with a large enough effect, not every such curve was filed as active; inconclusive means small, poorly fitted or top-dose-only effect, or another doubt; inactive means no such curve, though single readings can be large or run the other way;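 further: potency means the concentration at half of the fitted maximal effect; plate controls were no enzyme wells and a reference inhibitor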
HttQ103 aggreg: inhibitors of mutant huntingtin aggregate formation in PC12 cells. AID 1688. Potency, µM (series often up to 46.1 µM), for the others: top-dose activity change, negative = inhibition, usual class: inhibitors. 220,000 tested, 1.1% active. PC12 HttQ103-GFP aggregates, Acumen cytometry, 40 h; further: potency means the concentration at half of the fitted maximal effect; on the % scale 0 is the no-effect control and ±100 the full control effect; nearly all actives have a fitted effect of over 60% in size
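Quantitative HTS on tebufenozide-induced (100 nM) PC12 cells stably expressing polyQ103 Huntingtin exon 1–GFP. Reduction of bright GFP aggregates, detected by laser scanning cytometry after lysis, identified actives across the titration.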
PNC inhibitor: perinucleolar compartment assembly inhibition. AID 2417. activity change (PNC), negative = inhibition, % at 10 µM. PC3M PTB-GFP, PNC prevalence imaging, 16 h; stronger effect = lower value. 140,000 tested, 3.1% active;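 active means readout at or below -70, meaning at least 70% loss of cells showing the perinucleolar compartment, a nuclear body marking cancer cells; inconclusive means readout between -30 and a set limit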;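 further: plate controls were DMSO wells for no effect and camptothecin positive control wells for full effect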
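Read-out is percentage of cells bearing a perinucleolar compartment, from automated 20x imaging of fixed, Hoechst-stained PC3M PTB-GFP cells. Cells were seeded 4 h, then exposed 16 h to compound (23 nl of library stock) in duplicate plates.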
* = called active by the depositor; ? = inconclusive; . = no result given; [ ] = another dose, or the depositor's remark. Unless noted, the call rests on the fitted dose curve; in most records, active means well fitted curve in the direction sought with a large enough effect; inconclusive means small, poorly fitted or top-dose-only effect, or another doubt; inactive means no such curve, though single readings can be large; an effect the other way counts as inactive or inconclusive.

SMILES	HPGD inh	HTT ATP protect	CBFb-RUNX1 inh	ALDH1A1 inh	HttQ103 aggreg	PNC inhibitor
O=C(Nc1ccc(-n2nncc2-c2ccco2)cc1)c1cc2ccccc2oc1=O	-18%	-2%	?	-12%	-4%	37
COC(=O)c1cc(-c2ccccc2)sc1N	28µM*	-3%	-14%	?	-5%	1
Cc1cc(C(=O)N/N=C2\CCCC(=O)C2)c2ccccc2n1	-5%	.	9%	-3%	-3%	-19
N[C@@](CC(=O)O)(Cc1ccccc1)C(=O)O	-3%	10%[10 µM]	.	-6%[13.5 µM]	.	.
O=c1[nH]c(=S)[nH]cc1Oc1ccc(Cl)cc1Cl	.	32%[10 µM]	0%	.	-11%[9.22 µM]	.
O=C(Nc1ccccc1C(=O)N1CCCC1)c1ccccc1	-1%	-16%[10 µM]	1%	5%	3%	-119*
CCOC(=O)N1CCC(N2CCCC(CO)(Cc3cccc(OC)c3)C2)CC1 (configuration not stated)	.	.	-3%	7%	0.0006µM*	.
O=C(NCCN1CCOCC1)c1ccc2c(c1)N(Cc1cccc(F)c1)C(=O)c1ccccc1S2	.	-41%	21%	28µM*	4%	.
CC(C)N(C(=O)CSc1nnc(NC(=O)C2CCC2)s1)C(C)C	-11%	-19%[1.9 µM]	8%	-3%	12%	-102*
CC/C(=C/c1sc2ccccc2[n+]1CC)SC	-6%	15%[10 µM]	4%	-14%	-18%	21
Cc1ccc(Oc2nc3ccccc3n3c(C)nnc23)c(C)c1	-12%	-9%[10 µM]	-2%	7%	6%	-27
Cn1c(=O)c2ncn(CC(=O)N/N=C/c3ccco3)c2n(C)c1=O	-11%	4%[10 µM]	-2%	3%	3%	14
O=C(COc1ccc(Cl)cc1)Nc1ncc([N+](=O)[O-])s1	.	-59%	-2%	4%	13µM*	.
O=C(NCc1cccs1)c1ccccc1	25µM*	-15%	2%	7%	17%[9.22 µM]	29
C[C@@H]1[C@H]2CC[C@@H]3[C@@H]4CC=C5C[C@@H](N(C)C)CC[C@]5(C)[C@@H]4CC[C@@]32CN1C	-9%	8%[40.3 µM]	-19%[21.7 µM]	-10%[20.9 µM]	.	.
Cn1c(SCC(=O)Nc2cccnc2)nnc1-c1ccccc1F	.	-28%	-7%	-9%	-1%	.
Cc1cc(SCc2cc(=O)n3ccsc3n2)nc2ccccc12	-21%	-19%[10 µM]	-5%	9%	0%	8
COc1ccc(C2=Nn3c(nnc3-c3ccco3)SC2)cc1	-26%	-24%	-16%	?	9%[9.22 µM]	-26
CCN(CC)CCC(c1ccc(N(C)C)cc1)c1c(OC)cc(OC)c2c(C)cc(=O)oc12 (configuration not stated)	.	.	-27%	.	.	.
Cc1cc2oc(C(=O)Nc3ccc(S(=O)(=O)Nc4nccs4)cc3)cc(=O)c2cc1Cl	32µM*	-12%[10 µM]	-4%	-16%	-7%	32
CN1CCN(C(=O)c2ccc(-n3c(=O)c(=O)[nH]c4ccccc43)cc2)CC1	-2%	.	.	-13%	.	.
COC(=O)CSc1nc2nc(C)cc(C)n2n1	-16%	-5%	3%	-11%	-10%	-85*
O=C(O/N=C\c1ccc(N2CCCCC2)c([N+](=O)[O-])c1)c1c(F)cccc1F	-20%	-15%	?	18µM*	-16%	23
CCCN1C(=O)/C(=C/c2ccncc2)SC1=S	-13%	-10%[10 µM]	-5%	10µM*	7%	?
O=C(NC(O)C(=O)c1cccs1)c1cccnc1 (configuration not stated)	-18%	-17%	2%	10µM*	15%	?
CC(/C=C/c1ccc(N(C)C)cc1)=N/N=C1/NC(=O)CC(C(=O)Nc2ccc(Cl)cc2)S1 (configuration not stated)	-23%	.	6%	25µM*	?	13

High-throughput results (PubChem BioAssay)
